High-throughput results (PubChem BioAssay)
Only some compounds are listed: those with a hit (about 12% of all), similar ones and a draw of the others.
HP1b chromo inh: HTS for Inhibitors of HP1-beta Chromodomain Interactions with Methylated Histone Tails | Chromobox protein homolog 1 (Homo sapiens), P83916 | AlphaScreen HP1-beta / biotin-H3K9me3 peptide binding | Potency, µM (top dose mostly 114 µM), for the others: at the top dose activity change, negative = inhibition, most hits filed as inhibitors | hit rate 0.56% among 390,000 | AID 540317, 2011; further: potency means the concentration at half of the fitted maximal effect; nearly all actives have a fitted effect of over 70% in size
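Compound inhibition of the preformed complex between 50 nM HP1-beta and 50 nM biotinylated H3K9me3 peptide was read by AlphaScreen. Buffer was PBS pH 7.4 with 0.01% Tween-20. Incubations ran 30 min at room temperature, with 10 ug/mL donor/acceptor beads.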
PLK1 PBD inh: qHTS for Inhibitors of PLK1-PDB (polo-like kinase 1 - polo-box domain): Primary Screen. AID 720504, 2013. Potency, µM, for inactives: max response, negative = inhibition, actives largely listed as inhibitors. hit rate 2.8% among 360,000. Plk1 PBD binding of FITC phosphopeptide, fluorescence polarization; further: potency means the concentration at half of the fitted maximal effect; series mostly up to about 57 µM; on the % scale 0 is the no-effect control and ±100 the full control effect; nearly all actives have a fitted effect of over 65% in size
JMJD2A Tudor inh: qHTS Assay for Inhibitors of JMJD2A-Tudor Domain; Lysine-specific demethylase 4A (Homo sapiens), O75164; AlphaScreen JMJD2A-Tudor / H3K4me3 peptide binding; Potency, µM (doses to about 114 µM), inactives show at the top dose activity change, negative = inhibition, usual class: inhibitors; hit rate 4.4% among 390,000; further: potency means the concentration at half of the fitted maximal effect; on the % scale 0 is the no-effect control and ±100 the full control effect; nearly all actives have a fitted effect of over 50% in size
PI5P4Ka inh: qHTS for Inhibitors of phosphatidylinositol 5-phosphate 4-kinase (PI5P4K). AID 652105, 2013. PI5P4Kalpha enzyme, ADP-Glo luminescence, 60 min; hits give low values. max response, %. hit rate 1.2% among 330,000; active means max response of -50% or lower; inconclusive means between -30% and -50%; inactive means -30% or higher; further: value at the top dose of about 77 µM; on the % scale 0 is the no-effect control and ±100 the full control effect
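ADP-Glo luminescence end-point read after a 60 min room-temperature kinase reaction of PI5P4Kalpha plus substrate, initiated with ATP at 5 microM final. Buffer: 0.038 M HEPES pH 7.4, EGTA, 0.1% CHAPS, 5% DMSO.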
BAZ2B inh: qHTS Assay for Inhibitors of BAZ2B; Bromodomain adjacent to zinc finger domain protein 2B (Homo sapiens), Q9UIF8; AlphaScreen BAZ2B-H3K14Ac peptide displacement; Potency, µM (series often up to 114 µM), inactives show top-dose activity change, negative = inhibition, most hits filed as inhibitors; hit rate 4.4% among 360,000; AID 504333, 2011; further: potency means the concentration at half of the fitted maximal effect; on the % scale 0 is the no-effect control and ±100 the full control effect; nearly all actives have a fitted effect of over 60% in size
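Compounds, titrated to a top concentration of 110 uM, were incubated 30 min at room temperature with preformed BAZ2B/acetyl-K14 H3 peptide complex (50 nM each). Proximity signal was measured by AlphaScreen after 20 min with beads.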
G9a block: qHTS Assay for Inhibitors of Histone Lysine Methyltransferase G9a | G9a H3K9 monomethylation, AlphaScreen, 2 h | Histone-lysine N-methyltransferase EHMT2 (Homo sapiens), Q96KQ7 | AID 504332, 2011 | Potency, µM (top dose mostly 102 µM), for inactives: at the highest dose activity, negative = inhibition, actives largely listed as inhibitors | hit rate 8.8% among 350,000; further: potency means the concentration at half of the fitted maximal effect; on the % scale 0 is the no-effect control and ±100 the full control effect; nearly all actives have a fitted effect of over 75% in size
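G9a (20 nM) preincubated 15 min RT with compounds, then 500 nM biotinylated H3K9 peptide and 20 uM SAM added; 2 h RT reaction. Monomethyl-H3K9 product detected by AlphaScreen with anti-H3K9me1 antibody, streptavidin donor and anti-rabbit IgG acceptor beads.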
* marks the source's active call; other numbers are inactive results; ? = inconclusive; nt = no result shown; [ ] = dose if it differs, or a comment. Unless noted, the call rests on the fitted dose curve; in most records, active means well fitted curve in the direction sought with a large enough effect; inconclusive means small, poorly fitted or top-dose-only effect, or another doubt; inactive means no such curve, though single readings can be large; an effect the other way counts as inactive or inconclusive.

SMILES	HP1b chromo inh	PLK1 PBD inh	JMJD2A Tudor inh	PI5P4Ka inh	BAZ2B inh	G9a block
C=CCSc1n[nH]c2nc3c(c(=O)n12)C1(CCCC1)Cc1ccccc1-3	39%	?	-10%	-6	12%	50µM*
Cc1cc(C)nc(SCc2csc(N)n2)n1	35%	-19%	4%	0	-21%	50µM*
CC1=C2C(CCS2(=O)=O)CC2(C1)C(=O)OC(C)(C)OC2=O (centres undefined)	22%	-8%	-35%	-13	-38%	50µM*
CCCOc1ccc(NC(=O)CC2C(=O)N(c3cccc(C)c3)C(=O)N2CCc2ccncc2)cc1 (centres undefined)	29%	nt	-18%	nt	-17%	?
CC(C(Sc1ccccc1N)c1ccccc1)[N+](=O)[O-] (centres undefined)	?	1.9µM*	20µM*	-30	-36%	3.2µM*
O=C(CCCC(=O)N(CC(=O)NC1CCCCC1)c1cccc(F)c1)Nc1ccccn1	23%	6%	2%	3	-2%	-10%
COc1ccc(C2c3c(n(CCc4ccccc4)cnc3=N)Oc3ccc4ccccc4c32)cc1OC (centres undefined)	nt	nt	56µM*	nt	nt	nt
CCOC(=O)c1c(C)[nH]c(C(C)=NNC(=O)c2cccs2)c1C	29%	1%	-15%	-4	nt	nt
CCOC(=O)C1CCCN(CCC(=O)Nc2ccc(OC)cc2OC)C1 (centres undefined)	22%	nt	2%	nt	-1%	2%[59 µM]
O=C(Nc1cc([N+](=O)[O-])ccc1O)c1cccc(C(=O)Nc2cc([N+](=O)[O-])ccc2O)c1	-24%	-19%	?	-24	50µM*	-12%[59 µM]
CN1C[C@@H]2[C@@H]3C(=O)N(C)C(=O)[C@@H]3[C@](C)(C1=O)N2C(=O)c1ccc(C(C)(C)C)cc1	42%	-5%	-8%	-1	nt	nt
COCCCN1CC23C=CC(O2)C(C(=O)O)C3C1=O (centres undefined)	?	27µM*	?	-8	1%	?
NCCNC(=O)c1ccc(Cl)cn1	nt	nt	nt	nt	nt	14%[12.7 µM]
COc1ccc(NC(=O)c2ccccc2F)cc1Cl	32%	-6%	-9%	3	56µM*	20%
O=C(Nc1ccc2c(c1)nc1n2CCN(Cc2ccccc2)C1)NC1CCCCC1	22%	-18%	-23%	nt	-3%	22µM*
COc1ccc(OC)c(CCNC(=O)C(C)n2nc(C)c3c(C)n(-c4ccccc4)nc3c2=O)c1 (centres undefined)	9%	27µM*	?	-19	-26%	49%
O=C(CCN1C(=O)/C(=C/c2cccs2)SC1=S)N1CCCCC1	?	1%	?	2	8.9µM*	10µM*
Cc1c(CC(=O)N2CCCCC2)c(=O)oc2c(C)c3occ(C(C)(C)C)c3cc12	32%	nt	-17%	nt	3%	1%[59 µM]
CCc1nc2c(OCCOc3ccc(F)cc3)cccn2c1N(C=O)Cc1ccc(OC)cc1	nt	-11%	nt	-6	nt	nt
Cc1ccc(S(=O)(=O)N2C[C@@H](C)[C@]3(C2)[C@H](O)[C@H](OC(=O)Nc2c(C)noc2C)C[C@H]2C(=O)N(c4ccccc4)C(=O)[C@H]23)cc1	nt	2%	nt	-1	nt	nt
O=C(CCN1CCOCC1)c1ccc(Cl)cc1	0%	21µM*	?	2	-21%	11µM*
O=C(O)c1ccc2c(c1)C(=O)N([C@]1(C(=O)O)C[C@H]1c1ccccc1)C2=O	nt	nt	-21%	nt	1%	3%[12.7 µM]
CCC1=C/C(=C/c2sc3ccccc3[n+]2CC)CC(C)(C)C1	-1%	21µM*	13µM*	?	45µM*	5µM*
CC(C)C[C@@H](NC(=O)[C@@H](Cc1ccccc1)NC(=O)c1cnccn1)B(O)O	nt	nt	nt	nt	nt	1%[12.7 µM]
C=CCC(C(=O)NC(C)c1ccccc1)C(=O)NC(C)c1ccccc1 (centres undefined)	-5%	27µM*	-34%	-3	-2%	33%[0.501 µM]
SMILES	HP1b chromo inh	PLK1 PBD inh	JMJD2A Tudor inh	PI5P4Ka inh	BAZ2B inh	G9a block
Cc1c(C(=O)CN2CCN(c3ccccc3)CC2)c2ccccc2n1C	50%	-14%	-30%	-4	?	?
COc1cc(S(=O)(=O)N(Cc2cccnc2)Cc2cccc(OC)c2OC)ccc1-n1cnnn1	16%	-2%	1%	10	79µM*	18µM*
CSCCC(NS(=O)(=O)c1ccc2c(c1)oc(=O)n2C)C(=O)N1CCN(c2cccc(Cl)c2)CC1 (centres undefined)	14%	nt	-14%	nt	-8%	-7%[59 µM]
COc1ccccc1NC1=NCC(=O)N1Cc1ccccc1	16%	-6%	-5%	6	-8%	4%[0.501 µM]
Cc1cc(C)c(C)c(C(=O)c2ccccc2C(=O)O)c1C	27%	-11%	-9%	1	-9%	nt
COc1ccc2[nH]c(C)c(CCNC(=S)Nc3ccccc3OC)c2c1	1%	0%	?	0	nt	56µM*
COc1ccccc1NC(=O)C12CCC(C)(C(=O)C1)C2(C)C (centres undefined)	-12%	27µM*	-15%	-3	-14%	1%
O=C(CN1CCN(S(=O)(=O)c2ccc(F)cc2)CC1)c1ccc(O)c(O)c1	18%	-14%	?	-4	?	20µM*
C=CCOc1cccc(C2C(C(=O)c3cc4ccccc4o3)=C(O)C(=O)N2c2cc(C)on2)c1 (centres undefined)	-3%[57 µM]	?	?	-28	-29%	40µM*
CCOc1ccc2nc(Cl)c(C3CC(c4ccccc4)=NN3C(=O)CCC(=O)O)cc2c1 (centres undefined)	21%	nt	-30%	nt	-6%	11%[59 µM]
Cc1[nH]n(-c2ccccc2)c(=O)c1/C=N/N(C)c1ccccc1	-17%	-12%	?	-7	?	13µM*
Cn1nnnc1Sc1ncnc2scc(-c3ccc(C(=O)OC(C)(C)C)cc3)c12	nt	nt	-26%	nt	nt	nt
COC1=CC(=O)C=C(OC)C1(O)CC(C)=O	18%	?	-10%	-14	nt	nt
CCCCC(=O)O[C@]1(C(=O)CO)CCC2C3CCC4=CC(=O)CCC4(C)C3C(O)CC21C (some centres undefined)	nt	nt	nt	nt	nt	-3%[12.7 µM]
Cc1ccccc1C1C(C#N)=C2N=C(N)c3c(sc4c3CCCCC4)N2C2=C1C(=O)CCC2 (centres undefined)	16%	-24%	-23%[57.1 µM]	-19	45µM*	?
CC(=O)c1c(O)cc(=O)n(-c2ccccc2)c1-c1ccc(Cl)cc1	15%	-10%	-2%	-7	4%	19%[59 µM]
OC(CNC1CCCCCC1)COc1cccc2ccccc12 (centres undefined)	-19%	-3%	3.5µM*	14	?	45µM*
